Screens (PubChem)
This is a sample that favours compounds with a hit; in the whole collection about 3.3% have one here.
PI5P4K alpha inh: blocks human PI5P4K alpha kinase activity; AID 652105; P48426; max response, %; PI5P4Kalpha enzyme, ADP-Glo luminescence, 60 min; stronger effect = lower value; actives 1.2% (n = 330,000); active means max response of -50% or lower; inconclusive means between -30% and -50%; inactive means -30% or higher; further: value at the top dose of about 77 µM
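Quantitative HTS of the MLSMR library against PI5P4Kalpha with substrate. ATP added last at 5 microM final; room temperature, 60 minutes. Remaining ATP depleted, ADP converted and read as luminescence.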
LDHA inh: inhibitors of human lactate dehydrogenase A; P00338; purified LDHA, NADH/diaphorase-resazurin fluorescence; stronger effect = lower value; activity change, % (values are at about 110 or 230 µM); actives 0.15% (n = 480,000); AID 1347041; in the data active means activity change below about -30%; inconclusive means mostly about -25% to -30%
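Resorufin fluorescence (ex540/em590), read at 0 and 20 min after diaphorase/resazurin addition, reports the NADH left after a 5 min room-temperature reaction of 2 nM human LDH5 with 0.06 mM NADH and 0.2 mM pyruvate.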
DRD3 agonist: activates the human D3 dopamine receptor; P35462; D3R DiscoveRx beta-arrestin cells, luminescence, 90 min; max activation, %; actives 0.58% (n = 410,000); in the data active means max activation above about 30%
Target sequence (P35462 whole entry, looked up): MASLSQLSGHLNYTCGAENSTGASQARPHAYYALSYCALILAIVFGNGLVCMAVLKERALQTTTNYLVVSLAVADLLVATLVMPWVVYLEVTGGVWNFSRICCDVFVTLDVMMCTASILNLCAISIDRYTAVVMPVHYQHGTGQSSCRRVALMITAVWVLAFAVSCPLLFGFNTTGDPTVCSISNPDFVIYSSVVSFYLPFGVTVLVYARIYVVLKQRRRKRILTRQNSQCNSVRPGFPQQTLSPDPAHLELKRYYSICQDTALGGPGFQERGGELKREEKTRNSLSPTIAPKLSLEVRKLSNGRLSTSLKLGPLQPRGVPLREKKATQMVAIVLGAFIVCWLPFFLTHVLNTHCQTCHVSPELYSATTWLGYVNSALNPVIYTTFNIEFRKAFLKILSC
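Agonist-mode cell screen: cells plated at 1500/well and incubated overnight at 37 °C, then exposed to library compounds for 90 min at 37 °C. Detection reagent was added for 30–60 min at room temperature, and luminescence was read.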
D3 antag: D3 dopamine receptor (human) antagonism | P35462 | D3R cells, DiscoveRx beta-arrestin luminescence, antagonist mode; stronger effect = lower value | max response, negative = inhibition, % | actives 2.5% (n = 360,000) | AID 652054; in the data active means max response below about -50%; inconclusive means no clear call, values can overlap the other calls
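Cells plated overnight at 1500 cells/well, then exposed to library compounds with dopamine controls for 90 minutes at 37 degrees C. DiscoveRx reagent added for 30–60 minutes at room temperature; luminescence read, quantitative HTS format.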
PI4K2A block: PI4K2A (human) kinase inhibition; purified PI4K2A, ADP-Glo luminescence, 1 h; stronger effect = lower value; activity change, negative = inhibition, % at 76.9 µM; actives 0.13% (n = 420,000); AID 1346378; in the data active means activity change below about -50%; inconclusive means mostly about -30% to -49%
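ADP-Glo luminescence measured ADP generated by PI4K2A enzyme (4 ug/mL before mixing) with 1.2 mM PI substrate (pre-mix) and 300 microM ATP (pre-mix). Tris pH7.5 buffer with MgCl2, Triton X-100; 1 h reaction at ambient temperature.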
ADP-Glo counter: ADP-Glo luciferase interference, PI5P4K counter-screen; shares compounds with PI5P4K alpha inh; ADP-Glo detection counter-screen, luciferase luminescence, no enzyme; Potency, µM (top dose mostly 76.9 µM), usual class: inhibitors; 1,100 tested, under 10 active; AID 743285; active means well fitted curve in the direction sought with a large enough effect; inconclusive means small, poorly fitted or top-dose-only effect, or another doubt; inactive means no such curve, though single readings can be large or run the other way
Hits are given with their value.

`CCN(CC)C(=O)c1sc(NC(C)=O)c(C#N)c1C` gave LDHA inh inactive.
For CNc1oc(-c2ccco2)nc1S(=O)(=O)c1ccccc1 the results were LDHA inh inactive.
For COc1ccc(CCn2c(O)cc3nn(-c4nc5ccccc5s4)c(=O)c-3c2C)cc1 the results were PI5P4K alpha inh -80.9, LDHA inh inactive, DRD3 agonist inactive, D3 antag inactive, PI4K2A block inactive and ADP-Glo counter inactive.
Screening CC1Nc2ncnc(N3CCOCC3)c2N(Cc2ccc(Cl)cc2)C1=O (stereo not given) returned PI5P4K alpha inh inactive, LDHA inh inactive, DRD3 agonist inactive, D3 antag inconclusive and PI4K2A block inactive.
COc1ccc(C(=O)CN2C(=O)c3ccccc3S2(=O)=O)cc1 was read as PI5P4K alpha inh inactive, LDHA inh inactive, DRD3 agonist inactive, D3 antag inactive and PI4K2A block inactive.
Screening O=C(CCCc1c[nH]c2ccccc12)N1CCN(CC(=O)N2CCCC2)CC1 returned LDHA inh inactive.
For O=C(Nc1ccc2c(c1)OCCO2)Nc1nnc(-c2ccncc2)s1 the results were LDHA inh inactive.
O=C(NC1CC1)C1=C[C@@H](c2c[nH]c3ccccc23)C[C@@H](OCc2ccc(CO)cc2)O1 was read as PI5P4K alpha inh -51, LDHA inh inactive, DRD3 agonist inactive, D3 antag -53, PI4K2A block inactive and ADP-Glo counter inactive.
Screening O=C(NCCCNC(=O)c1cccc2cccnc12)c1cccc2cccnc12 returned LDHA inh inactive.
For C[C@H](CO)N1C[C@H](C)[C@@H](CN(C)S(=O)(=O)c2ccc3c(c2)OCCCO3)OCc2cnnn2CCCC1=O the results were PI5P4K alpha inh -61.3, LDHA inh inactive, DRD3 agonist inactive, D3 antag inactive, PI4K2A block inactive and ADP-Glo counter inactive.
Screening COc1cc(C(=O)Nc2ccc(-c3nc4cc(C)ccc4o3)cc2)cc(OC)c1OC returned LDHA inh inactive.
`Cc1cc2[nH]c3c4ccccc4nc(C)c3c2cc1C` gave PI5P4K alpha inh -52, LDHA inh inactive, DRD3 agonist inactive, D3 antag inactive, PI4K2A block inactive and ADP-Glo counter inactive.
For O=C(NNC(=O)c1sc2cccc(Cl)c2c1Cl)Nc1ccccc1 the results were PI5P4K alpha inh inactive, LDHA inh inactive, DRD3 agonist inactive, D3 antag inactive and PI4K2A block inactive.
Screening O=C(N/N=C/c1ccccc1[N+](=O)[O-])c1ccc(NS(=O)(=O)c2cccs2)cc1 returned LDHA inh inactive.
Screening O=S(=O)(Nc1ccc(-c2nc3cccnc3s2)cc1)c1ccc(Cl)s1 returned PI5P4K alpha inh -61.7, LDHA inh inactive, DRD3 agonist inactive, D3 antag inactive, PI4K2A block inactive and ADP-Glo counter inactive.
Screening NC(=O)c1ccsc1NC(=O)COC(=O)c1ccccn1 returned PI5P4K alpha inh -52, LDHA inh inactive, DRD3 agonist inactive, D3 antag inactive, PI4K2A block inactive and ADP-Glo counter inactive.
For N#Cc1c(SCC(=O)Nc2cccc(C(F)(F)F)c2)sc2c(O)cc(=O)[nH]c12 the results were PI5P4K alpha inh -103, LDHA inh inactive, DRD3 agonist inactive, D3 antag inactive, PI4K2A block inactive and ADP-Glo counter inactive.
For O=C(NCCCN1CCOCC1)c1sc2cc([N+](=O)[O-])ccc2c1Cl the results were PI5P4K alpha inh -68, LDHA inh inactive, DRD3 agonist inactive, D3 antag inactive, PI4K2A block inactive and ADP-Glo counter inactive.
`CCc1nnc(NC(=O)CSc2sc3c(O)cc(=O)[nH]c3c2C#N)s1` gave PI5P4K alpha inh -84, LDHA inh inactive, DRD3 agonist inactive, D3 antag inactive, PI4K2A block inactive and ADP-Glo counter inactive.
Screening N#Cc1cccc2[nH]ccc12 returned LDHA inh inactive.
Screening CN(CC(=O)NCCc1ccccc1)S(=O)(=O)c1cccs1 returned PI5P4K alpha inh inactive, LDHA inh inactive, DRD3 agonist inactive, D3 antag inactive and PI4K2A block inactive.
Cc1cc(C(=O)Nc2cccc3c2O[C@@H](CN(C)S(C)(=O)=O)[C@H](C)CN([C@@H](C)CO)C3=O)n(C)n1 was read as PI5P4K alpha inh inactive, LDHA inh inactive, DRD3 agonist inactive, D3 antag inconclusive, PI4K2A block inactive and ADP-Glo counter inactive.
For COc1ccc(C(C(=O)NC2CCCC2)N(C(=O)c2snc(C(N)=O)c2N)c2cccc(O)c2)cc1 (stereo not given) the results were PI5P4K alpha inh -55, LDHA inh inactive, DRD3 agonist inactive, D3 antag inactive, PI4K2A block inactive and ADP-Glo counter inactive.
`Cc1ccc(OCCOCCN2CCCCC2)c([N+](=O)[O-])c1` gave PI5P4K alpha inh inactive, LDHA inh inactive, DRD3 agonist inactive, D3 antag inactive and PI4K2A block inactive.
For CC(C)COC(=O)/C(=C/c1ccco1)NC(=O)c1ccccc1Cl the results were LDHA inh inactive.
`O=C(NCc1ccccn1)c1ccc(NS(=O)(=O)c2cccc([N+](=O)[O-])c2)cc1` gave PI5P4K alpha inh inactive, LDHA inh inactive, DRD3 agonist inactive, D3 antag inactive and PI4K2A block inactive.
For NC(=S)n1[nH]c(-c2ccc([N+](=O)[O-])cc2)c(N=Nc2ccc(Cl)cc2)c1=O the results were PI5P4K alpha inh inconclusive, LDHA inh inactive, DRD3 agonist inactive, D3 antag inactive and PI4K2A block inactive.
O=C(NCc1cc([N+](=O)[O-])ccc1O)c1cccc(NS(=O)(=O)c2ccccc2)c1 was read as PI5P4K alpha inh -65.6, LDHA inh inactive, DRD3 agonist inactive, D3 antag inactive, PI4K2A block inactive and ADP-Glo counter inactive.
Cc1csc(NC(=O)CSc2sc3c(O)cc(=O)[nH]c3c2C#N)n1 was read as PI5P4K alpha inh -81, LDHA inh inactive, DRD3 agonist inactive, D3 antag inactive, PI4K2A block inactive and ADP-Glo counter inactive.
